According to PubChem BioAssay (Tox21):
Inconclusive results are not listed. Entries that show only a call come without a potency. The source made the active and inactive calls. Calls come from the whole dose curve; as a rule, active = well fitted cell-killing curve with a large enough effect in the repeat runs; inconclusive = weak or mixed curves, or effect the other way; inactive = flat fitted curve, though single readings scatter.

Tests used:
[1] = cAMP Responsive Elements (CRE) small molecule antagonists, cell-based qHTS assay: qHTS cell viability counter screen (AID 2060913); conditions: CRE-bla HEK293T viability, CellTiter-Glo luminescence, 5 h; series mostly up to 92.4 µM; note: nearly all actives have a fitted effect of over 40% in size
Outline: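 Viability of NKH477-stimulated (0.25 uM final) CRE-bla HEK293T cells is measured by CellTiter-Glo luminescence following 3 hrs compound exposure at 37 C.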

[2] = cAMP Responsive Elements (CRE) small molecule agonists, cell-based qHTS assay: qHTS cell viability counter screen (AID 2060914); conditions: CRE-bla HEK293T viability, CellTiter-Glo luminescence, 5 h; series mostly up to 92.4 µM;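 note: viability read after 3 h of compound exposure; nearly all actives have a fitted effect of over 50% in size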
Outline: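 CRE-bla HEK 293T cells, plated 18 h at 37 °C, were exposed to compounds for 3 h at 37 °C/5% CO2. Viability was then measured in the same wells by CellTiter-Glo luminescence after 30 min at room temperature.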

SMILES	Potency [1]	Potency [2]
O=C(O)COc1cc(Cl)c(Cl)cc1Cl	inactive	inactive
C=CC(=O)OCCCCCC(C)C	inactive	inactive
CC(C)CP(=S)(S)CC(C)C	inactive	inactive
